Laboratory results published in PubChem BioAssay (Tox21).
Results filed as inconclusive are left out. Entries that show only a call come without a potency. Activity calls are given as the source filed them. Calls follow the shape of the full dose curve.

Biological target: 5-hydroxytryptamine receptor 2A (Homo sapiens) (UniProt P28223)
Test: 5-hydroxytryptamine receptor 2A (HTR2A) small molecule antagonists, cell-based qHTS assay (AID 1963586); also: nearly all actives have a fitted effect of over 45% in size
Settings: HTR2A-CHO cells, DOI-induced calcium flux, fluorescence; series mostly up to 61.5 µM
Source text: National Center for Advancing Translational Sciences [NCATS]
Division of Preclinical Innovation [DPI]
U.S. Environmental Protection Agency [EPA]
National Institutes of Environmental Health Sciences [NIEHS]
National Toxicology Program [NTP]
U.S. Food and Drug Administration [FDA]
The HTR2A receptor is a subtype of the 5-HT2 receptor that belongs to the serotonin receptor family and is a G protein-coupled receptor (GPCR). The HTR2A-CHO cell line stably expressing human 5-hydroxytryptamine receptor 2A (HTR2A) can be used for screening antagonists of interactions between 5-HT2 and its ligands. The HTR2A-CHO calcium flux assay is a homogeneous fluorescence-based assay for detecting the intracellular calcium level using FDSS kinetic plate reader system.
Tox21 Assay Protocol Summary:
HTR2A-CHO cells were dispensed at 2000 cells/3uL/well in 1536-well black-clear bottom plates using a Multidrop Dispenser. After the assay plates were incubated at a 37 C/5% CO2 incubator for 18 h, 3 uL of Dye Loading Buffer was transferred to the assay plate by a Flying Reagent Dispenser. The assay plates were incubated at 37 C for 1h. For antagonist mode, 23 nL of compounds dissolved in DMSO, positive controls or DMSO only was transferred to the assay plate by a pin tool. After 5 min incubation at room temperature, 1.5 uL of 4-Iodo-2,5-dimethoxy-alpha-methylbenzeneethanamine hydrochloride (DOI) at 4nM was added to each well. The fluorescence intensity in the plates was measured using FDSS 7000EX kinetic plate reader for 3 min at 1 sec intervals.

5-hydroxytryptamine receptor 2A (Homo sapiens), sequence (P28223 whole entry, looked up): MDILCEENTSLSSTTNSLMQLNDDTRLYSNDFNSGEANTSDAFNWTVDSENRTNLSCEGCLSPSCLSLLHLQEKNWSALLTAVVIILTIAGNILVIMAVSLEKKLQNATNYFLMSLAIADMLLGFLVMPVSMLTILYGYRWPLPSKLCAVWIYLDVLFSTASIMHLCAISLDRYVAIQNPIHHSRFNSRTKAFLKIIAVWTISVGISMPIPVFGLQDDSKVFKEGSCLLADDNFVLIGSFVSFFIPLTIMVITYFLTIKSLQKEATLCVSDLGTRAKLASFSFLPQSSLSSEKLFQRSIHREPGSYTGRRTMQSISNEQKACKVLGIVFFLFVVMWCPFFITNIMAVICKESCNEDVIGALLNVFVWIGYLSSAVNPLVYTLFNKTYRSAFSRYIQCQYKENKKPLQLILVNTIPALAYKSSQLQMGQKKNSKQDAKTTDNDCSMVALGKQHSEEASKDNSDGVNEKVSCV

Compound	Potency	activity, negative = inhibition
CC(COC(=O)c1ccccc1)OC(=O)c1ccccc1 (stereo not given)	inactive	–
c1ccc2ncccc2c1	inactive	–
CC(C)(C)c1ccc(S)cc1	inactive	–
CC(C)C1CCC(O)CC1 (stereo not given)	inactive	–
CC(C)CCCCCOC(=O)CCS	inactive	–
CCCCCCCC/C=C\CCCCCCCC(N)=O	inactive	–
O=c1oc2c(O)c(O)cc3c(=O)oc4c(O)c(O)cc1c4c23	–	-5.93% [at 12.7 µM] (inactive)
Cc1ccc(Nc2ccc(O)c3c2C(=O)c2ccccc2C3=O)cc1	inactive	–
C[C@@H]1O[C@@H](OC[C@H]2O[C@@H](Oc3c(-c4ccc(O)c(O)c4)oc4cc(O)cc(O)c4c3=O)[C@H](O)[C@@H](O)[C@@H]2O)[C@H](O)[C@H](O)[C@H]1O	inactive	–
COc1cc(C(=S)N2CCOCC2)ccc1O	inactive	–
OCC(O)CN1CCN(c2ccccc2)CC1 (stereo not given)	inactive	–
COCCOCCOCCOCCOCCO	inactive	–
O=c1cc(-c2ccccc2)oc2ccccc12	inactive	–
NC(=O)c1ccccc1N	inactive	–
CC1CCC(C(C)(C)S)C(=O)C1 (stereo not given)	inactive	–
Cc1cc(C)c(C(=O)O)c(C)c1	inactive	–
CCCC[C@H]1CN(CC2CCOCC2)C(=O)OC12CCN(C1(C)CCN(C(=O)c3c(C)ncnc3C)CC1)CC2	inactive	–
Cc1ccc2c(ccc3ccccc32)c1	inactive	–
CCCCC(C)C(=O)O (stereo not given)	inactive	–
CCCCCCCCC(=O)OCC	inactive	–

Compound	Potency	activity, negative = inhibition
C/C(=N\O)[C@@H](C)NCC(C)(C)CN[C@H](C)/C(C)=N/O	inactive	–
CC(C)CC(=O)OCc1ccccc1	inactive	–
CCCCN(CCO)CCO	inactive	–
CN(CC1(C)CCCO1)S(=O)(=O)c1ccc(Cl)c(S(N)(=O)=O)c1 (stereo not given)	inactive	–
CCC(C)(C)C1CCCCC1OC(C)=O (stereo not given)	inactive	–
CCC/C=C/C=O	inactive	–
O=C(O)c1cccc(C[C@@H]2COc3ccc(OCc4nc5cc(F)ccc5s4)cc3[C@@H]2O)c1	inactive	–
CO[Si](CCCNCCNCCN)(OC)OC	inactive	–
CCN(CC)c1ccc2c(C)cc(=O)oc2c1	inactive	–
CCCN[C@H]1CCc2nc(N)sc2C1	inactive	–
CC(=O)CC(=O)Nc1ccccc1	inactive	–
CC(=O)NCc1c(I)c(NC(C)=O)c(I)c(C(=O)O)c1I	inactive	–
CC(C)C(=O)Nc1cccc(C2CN3CCSC3=N2)c1 (stereo not given)	inactive	–
O=P(O)(OCc1ccccc1)OCc1ccccc1	inactive	–
CC(C)(N=C=O)c1cccc(C(C)(C)N=C=O)c1	inactive	–
CC(O)C(CO)C(C)O (stereo not given)	inactive	–
O=C(O)c1cc(C(=O)O)cc([N+](=O)[O-])c1	inactive	–
CCCCCC(CC)OC(=O)CCCOc1ccc(Cl)cc1Cl (stereo not given)	inactive	–
CCNc1cc(O)ccc1C	inactive	–
C=C(C)[C@H]1CC=C(C)C(=O)C1	inactive	–
